Laboratory results as given in PubChem BioAssay AID504834 (National Center for Advancing Translational Sciences (NCATS), 2011).
The campaign covered roughly 320,000 compounds. About 22,000 (6.9%) were called active. A call without a number means that no potency is given here. Roughly 27% stayed inconclusive and do not appear here. The sample holds actives, similar compounds and a random draw of the others, so the mix is not that of the screen. The call rests on the fitted dose curve; in most records, active means well fitted inhibition curve with a large enough effect; inconclusive means small, poorly fitted or top-dose-only effect, or another doubt; inactive means no such curve, though single readings can be large or run the other way.

Assay: Primary qHTS for delayed death inhibitors of the malarial parasite plastid, 96 hour incubation
Details: P. falciparum luciferase reporter growth; series mostly up to 28.7 µM
Method in brief: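 P. falciparum expressing integrated firefly luciferase grown in erythrocytes (2% hematocrit, 0.05% parasitemia final) with compounds for 96 hours at 37 C, 5% CO2. Growth inhibition read as loss of luminescence after adding luciferase detection reagent.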
Potency means the concentration at half of the fitted maximal effect.

| SMILES | Potency |
| --- | --- |
| Cc1ccc(-c2ccc(=O)n(Cc3ccc(F)cc3Cl)n2)cc1 | inactive |
| COc1cc(C)cc(CN2CCC(Cc3ccccc3)CC2)c1O | 1.17 µM (active) |
| Cn1c(=O)[nH]c(=O)c2c1nc(Br)n2CCCCSc1nc2ccccc2o1 | inactive |
| COc1ccc(/C(C)=N\NC(=O)c2ccc(-c3ccccc3)cc2)c(F)c1 | 10.4 µM (active) |
| C/C=C/c1ccc(OCCOc2ccc(C=O)cc2OC)c(OC)c1 | inactive |
| COc1ccc(CCNC(=O)COc2ccc3c(c2)OCO3)cc1 | inactive |
| NCCCCCC(=O)N/N=C/c1ccc2nccnc2c1 | inactive |
| CC(NC(=O)C(=O)Nc1nccs1)c1ccccc1 (stereo not given) | inactive |
| Cc1cc([N+](=O)[O-])ccc1NCc1cccc([N+](=O)[O-])c1 | 10.4 µM (active) |
| CCC(=O)c1ccc(OCC(=O)Nc2ccc(N3CCCCC3)cc2)cc1 | inactive |
| CC(=O)c1ccc(NC(=O)C2CCCN2S(=O)(=O)c2cccs2)cc1 (stereo not given) | inactive |
| O=C(N[C@@H](Cc1ccccc1)C(=O)OCc1ccccc1)c1nc[nH]c1C(=O)N[C@@H](Cc1ccccc1)C(=O)OCc1ccccc1 | inactive |
| Cn1c(SCC(=O)Nc2ccc(Cl)cc2)nc(O)cc1=O | inactive |
| CCN(CC(=O)Nc1ccc(S(=O)(=O)N2CCCC2)cc1)CC(=O)Nc1cccc(OC)c1 | inactive |
| CCN(CC(=O)Nc1cc(Cl)ccc1C)C(=O)CN1C(=O)NC2(CCCC2)C1=O | inactive |
| O=C1CN(C(=O)COC(=O)c2cnc(Cl)c(Cl)c2)c2ccccc2N1 | inactive |
| CC1CCCN(C(C(=O)Nc2ccc(C(C)C)cc2)c2ccc3c(c2)OCO3)C1 (stereo not given) | inactive |
| CC1(C)Oc2ccc3ccc(=O)oc3c2/C(=N/O)C1=O | inactive |
| O=C(Nc1cccc(C(F)(F)F)c1)c1cc(Br)cc(Br)c1O | 15.1 µM (active) |
| CCc1cccc(CC)c1NC(=S)NCc1ccc2[nH]c(C)cc2c1 | 2.62 µM (active) |
| COc1cccc(Cn2cnc3c([N+](=O)[O-])c(C)c(C)cc32)c1 | inactive |
| Cc1c(NC(=O)c2c([N+](=O)[O-])cnn2C)c(=O)n(-c2ccccc2)n1C | inactive |
| CCO[C@H]1OC(C(=O)O)=C[C@@H](C2CCCCC2)[C@@H]1CCCO | inactive |
| Cc1ccsc1/C=C1\SC(N2CCOCC2)=NC1=O | inactive |
| Cc1sc2ncn(CC(=O)NCCCC(=O)N3CCN(c4ccccc4F)CC3)c(=O)c2c1C | inactive |

| SMILES | Potency |
| --- | --- |
| O=C(O)c1ccc(S(=O)(=O)N2CCOCC2)o1 | inactive |
| C=CC[n+]1c(-c2ccc(C)cc2)csc1NNC(=O)Nc1ccccc1 | 7.38 µM (active) |
| Cc1occc1C(=O)NC1CCCN(Cc2ccc(CC(C)C)cc2)C1 (stereo not given) | inactive |
| CCOC(=O)c1cc(NC(=O)SCC(=O)O)c(C)nc1C | 7.38 µM (active) |
| CC(C)[C@H](NC(=O)N1CCn2c1nc1ccccc12)C(=O)NC1CC1 | inactive |
| CC(CCc1ccccc1)NC(=O)COC(=O)c1ccc(F)cc1 (stereo not given) | inactive |
| Cc1ccccc1NCC(=O)N/N=C\c1ccc([N+](=O)[O-])s1 | inactive |
| CCN(CC)S(=O)(=O)c1cc(C(=O)Nc2cc(S(=O)(=O)N3CCOCC3)ccc2N2CCCC2)ccc1F | 2.62 µM (active) |
| CC(=O)OCC(COC(C)=O)OC(C)=O | inactive |
| C/C(=N\NC(=O)c1ccoc1C)c1ccccc1O | inactive |
| CCN(CC(=O)NCc1cccs1)C(=O)c1ccc(OC)c(S(=O)(=O)N2CCOCC2)c1 | inactive |
| NC(=O)CC(NC(=O)Cc1ccc(Br)cc1)c1ccc(NC2CC3CCC2C3)c([N+](=O)[O-])c1 (stereo not given) | 11.7 µM (active) |
| CCOc1ccc(NC(=O)CC2C(=O)N(c3ccccc3)C(=O)N2CCOC)cc1 (stereo not given) | inactive |
| Nc1ccc(-c2nnc(-c3ccc(-c4ccccc4)cc3)o2)cc1 | inactive |
| O=C(NNc1c2ccccc2nc2ccccc12)c1cc2ccccc2cc1O | 3.7 µM (active) |
| O=C(C1CC(=O)N(c2ccc(F)cc2)C1)N1CCN(c2ccccc2)CC1 (stereo not given) | inactive |
| C/C(=N\N=C(N)N)c1ccc(Cl)cc1 | 4.15 µM (active) |
| CCCCn1c(-c2cccc(C)c2)nc2cc3[nH]c(=O)c(C(C)C)nc3cc21 | 4.15 µM (active) |
| CSc1ncccc1C(=O)Nc1ccc2c(c1)OCO2 | inactive |
| O=C(Nc1nnc(-c2ccco2)o1)c1ccc(S(=O)(=O)N2CCOCC2)cc1 | inactive |
| N#C/C(=C\c1cccnc1)C(=O)Nc1ccc(SC(F)F)cc1 | inactive |
| Cc1cc(C(C)(C)C)n2nc(C)c(-c3ccccc3)c2n1 | inactive |
| CC(C)CC(=O)c1c[nH]c(C(=O)NCc2ccccc2)c1 | inactive |
| O=C(c1ccc2c(c1)OCO2)N1CCN(C(=O)c2ccco2)CC1 | inactive |
| Cc1cccc[n+]1CC(=O)c1ccccc1 | inactive |

| SMILES | Potency |
| --- | --- |
| CC(=O)OC(COc1ccc(F)cc1)Cn1cnc2ccccc21 (stereo not given) | inactive |
| COc1ccc(/C=C2\SC(=S)N(CCC(=O)Nc3ccccn3)C2=O)cc1OC | inactive |
| O=C(NCc1ccc2c(c1)OCO2)c1sccc1Br | inactive |
| Cc1ccc(Cc2cnc(NC(=O)/C(C#N)=C/c3ccc(-c4cccc([N+](=O)[O-])c4)o3)s2)cc1 | inactive |
| COCCCNc1nc2c(-c3cccc(C)c3)nnn2c2ccc(Cl)cc12 | inactive |
| CCOc1ccc2nc(N(CCN(C)C)C(=O)c3ccc4ccccc4c3)sc2c1 | inactive |
| NC(=O)C(Cc1ccccc1)NC(=O)C12CC3CC(CC(C3)C1)C2 (stereo not given) | inactive |
| Cc1sc2ncn(CC(=O)NCCCC(=O)N(C)Cc3ccccc3)c(=O)c2c1C | inactive |
| O=C(CCNC(=O)c1ccccc1Cl)NCc1ccco1 | inactive |
| COc1ccc(NC(=O)CC2C(=O)NC3CCCCC3N2C(=O)c2ccc(F)cc2)cc1 (stereo not given) | inactive |
| O=c1[nH]c(N2CCOCC2)nc2ccccc12 | inactive |
| CCOC(=O)C1(Cc2ccccc2C)CCCN(C(=O)CCc2c(C)noc2C)C1 (stereo not given) | 11.7 µM (active) |
| CCc1ccc(OCC(=O)NCC(c2ccc(Cl)cc2)N2CCCCC2)cc1 (stereo not given) | inactive |
| CSc1ccccc1NC(=O)c1cnc2sc(C)cn2c1=O | inactive |
| O=C(CSc1ccc(-c2ccc(F)cc2)nn1)Nc1ccc2c(c1)OCCO2 | inactive |
| CCc1cccc(C)c1NC(=O)COC(=O)CNC(=O)c1cccs1 | inactive |
| CC(=O)N(CC1CCCO1)C1(C(=O)NC2CCCC2)CCCCC1 (stereo not given) | 10.4 µM (active) |
| O=C(c1cc(-c2ccco2)nc2ccccc12)N(Cc1nnc(-c2ccc(Cl)cc2)o1)C1CC1 | 2.08 µM (active) |
| Cc1cccn2c(=O)c(C=O)c(Nc3ccc(S(N)(=O)=O)cc3)nc12 | 5.86 µM (active) |
| O=C(N=C1SC2CS(=O)(=O)CC2N1c1cc(Cl)ccc1Cl)C1CC1 (stereo not given) | inactive |
| Cc1ccc(-n2ncc3c2CCCC3NC(=O)c2cnccn2)cc1C (stereo not given) | inactive |
| CCO[C@@H]1OC(C(=O)N2CCOCC2)=C[C@H](C)[C@H]1CCCO | inactive |
| CSc1ncc(C(=O)NCCCc2ccccc2)c(C)n1 | inactive |
| CC(=O)C[C@@H](O)CC(=O)[C@H]1OC(=O)CCCCCCc2ccccc21 | inactive |
| CCOCCCNC(=O)c1cc2c(=O)n3ccccc3nc2s1 | 10.4 µM (active) |

| SMILES | Potency |
| --- | --- |
| Cc1ccc2[nH]c3c(=O)n(CC(=O)NCCc4ccc(Cl)cc4)ncc3c2c1 | 13.1 µM (active) |
| CCc1ccc(NC(=O)CS(=O)CC(=O)N2CCN(c3ccccc3F)CC2)cc1 (stereo not given) | inactive |
| CCC(C)N(C)C1CCN(C(=S)Nc2ccc(OC)cc2)CC1 (stereo not given) | inactive |
| CN(c1ccccc1)S(=O)(=O)c1ccc(NC(=O)COc2ccccc2)cc1 | inactive |
| CCS(=O)(=O)c1ccc(-c2cccc(NC(=O)c3ccc(Br)o3)c2)nn1 | inactive |
| COc1cccc(CNC(=O)c2cccnc2Sc2ccc(Cl)cc2)c1 | inactive |
| CN1CCN(NC(=O)c2ccc(S(=O)(=O)N3CCCCCC3)cc2)CC1 | inactive |
| CN(Cc1ccccc1)C(=O)c1cccc(C(=O)N(C)Cc2ccccc2)c1 | 13.1 µM (active) |
| COc1ccc(C(=O)Nc2ccc3c(c2)OCO3)cc1OC | inactive |
| COc1ccccc1NC(=O)CSc1nnc(CNC(=O)c2ccccc2F)o1 | 1.65 µM (active) |
| CN(NC(=O)c1ccccc1F)c1nc(C(F)(F)F)nc2ccccc12 | 11.7 µM (active) |
| COc1ccc(C)cc1Nc1n[n+](-c2ccccc2)c(-c2cccc(Cl)c2Cl)s1 | 13.1 µM (active) |
| Nc1nnc(SCC(=O)NC2CCCc3ccccc32)s1 (stereo not given) | inactive |
| CCOCCCNC(=S)Nc1ccc2nc(N3CCN(CC)CC3)cc(C)c2c1 | inactive |
| COc1ccc(S(=O)(=O)N2CCN(C(C)C(=O)Nc3ccc(C(C)C)cc3)CC2)cc1 (stereo not given) | inactive |
| COc1cc2ccccc2cc1C(=O)Nc1ccc(S(=O)(=O)Nc2cc(C)on2)cc1 | inactive |
| C=CCNc1ncnc2ccc(Br)cc12 | inactive |
| CCCn1c(C2CCCN2c2nc(-c3ccc(C)cc3)cs2)nc2cc(Cl)c(N3CCCCC3)cc21 (stereo not given) | 3.29 µM (active) |
| CC(Oc1ccccc1)C(=O)Nc1c2c(nn1-c1ccccc1)CS(=O)C2 (stereo not given) | inactive |
| CC1CCN(CCC(=O)Nc2ccccc2)CC1 | inactive |
| Cc1c2cnn(-c3ccccc3)c(=O)c2c(C)n1CCCC(=O)N1CCN(C)CC1 | 13.1 µM (active) |
| O=C(COC(=O)c1ccccc1F)Nc1cc(S(=O)(=O)N2CCOCC2)ccc1N1CCCC1 | inactive |
| O=c1onc(-c2c(F)cccc2F)n1-c1ccccc1Cl | inactive |
| Cc1ccc(-c2nnc(C)c(N3CC(C)OC(C)C3)n2)cc1 (stereo not given) | inactive |
| FCOC(C(F)(F)F)C(F)(F)F | inactive |
